High-throughput results deposited in PubChem by National Center for Advancing Translational Sciences (NCATS).
Sfp inh – Sfp phosphopantetheinyl transferase inhibition. Q9F4F7. Biochemical Sfp PPTase activity, qHTS. Potency, µM, actives largely listed as inhibitors. 310,000 compounds, 3.5% hits;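 further: the enzyme is Sfp with the accession as filed and its product quenches rhodamine fluorescence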
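Reaction rates are the 30-min fluorescence difference (ex 525, em 598 nm) in wells containing 15 nM Sfp, 5 uM rhodamine-CoA and 12.5 uM BHQ-2-YbbR at pH 7.6 with 10 mM MgCl2.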
JMJD2A Tudor – blocks the human JMJD2A Tudor domain; AlphaScreen JMJD2A-Tudor / H3K4me3 peptide binding; 390,000 compounds, 4.4% hits; Potency, µM (doses to about 114 µM), actives largely listed as inhibitors; further: nearly all actives have a fitted effect of over 50% in size
HP1b binding inh – inhibitors of HP1-beta chromodomain binding to methylated histone tails; Potency, µM (top dose mostly 114 µM), most hits filed as inhibitors; AlphaScreen HP1-beta / biotin-H3K9me3 peptide binding; P83916; AID 540317; 390,000 compounds, 0.56% hits; further: nearly all actives have a fitted effect of over 70% in size
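AlphaScreen: HP1-beta (50 nM) preformed 30 min with biotin-H3(1-18)K9me3 peptide (50 nM) in PBS pH 7.4, 0.01% Tween-20. Compound added for 30 min at RT, then streptavidin donor/nickel chelate acceptor beads (10 ug/mL) for 30 min.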
BAZ2B inh – BAZ2B (human) inhibition. Potency, µM (top dose mostly 114 µM), most hits filed as inhibitors. AlphaScreen BAZ2B-H3K14Ac peptide displacement. Q9UIF8. 360,000 compounds, 4.4% hits. AID 504333; further: nearly all actives have a fitted effect of over 60% in size
Target sequence (Q9UIF8 whole entry, looked up): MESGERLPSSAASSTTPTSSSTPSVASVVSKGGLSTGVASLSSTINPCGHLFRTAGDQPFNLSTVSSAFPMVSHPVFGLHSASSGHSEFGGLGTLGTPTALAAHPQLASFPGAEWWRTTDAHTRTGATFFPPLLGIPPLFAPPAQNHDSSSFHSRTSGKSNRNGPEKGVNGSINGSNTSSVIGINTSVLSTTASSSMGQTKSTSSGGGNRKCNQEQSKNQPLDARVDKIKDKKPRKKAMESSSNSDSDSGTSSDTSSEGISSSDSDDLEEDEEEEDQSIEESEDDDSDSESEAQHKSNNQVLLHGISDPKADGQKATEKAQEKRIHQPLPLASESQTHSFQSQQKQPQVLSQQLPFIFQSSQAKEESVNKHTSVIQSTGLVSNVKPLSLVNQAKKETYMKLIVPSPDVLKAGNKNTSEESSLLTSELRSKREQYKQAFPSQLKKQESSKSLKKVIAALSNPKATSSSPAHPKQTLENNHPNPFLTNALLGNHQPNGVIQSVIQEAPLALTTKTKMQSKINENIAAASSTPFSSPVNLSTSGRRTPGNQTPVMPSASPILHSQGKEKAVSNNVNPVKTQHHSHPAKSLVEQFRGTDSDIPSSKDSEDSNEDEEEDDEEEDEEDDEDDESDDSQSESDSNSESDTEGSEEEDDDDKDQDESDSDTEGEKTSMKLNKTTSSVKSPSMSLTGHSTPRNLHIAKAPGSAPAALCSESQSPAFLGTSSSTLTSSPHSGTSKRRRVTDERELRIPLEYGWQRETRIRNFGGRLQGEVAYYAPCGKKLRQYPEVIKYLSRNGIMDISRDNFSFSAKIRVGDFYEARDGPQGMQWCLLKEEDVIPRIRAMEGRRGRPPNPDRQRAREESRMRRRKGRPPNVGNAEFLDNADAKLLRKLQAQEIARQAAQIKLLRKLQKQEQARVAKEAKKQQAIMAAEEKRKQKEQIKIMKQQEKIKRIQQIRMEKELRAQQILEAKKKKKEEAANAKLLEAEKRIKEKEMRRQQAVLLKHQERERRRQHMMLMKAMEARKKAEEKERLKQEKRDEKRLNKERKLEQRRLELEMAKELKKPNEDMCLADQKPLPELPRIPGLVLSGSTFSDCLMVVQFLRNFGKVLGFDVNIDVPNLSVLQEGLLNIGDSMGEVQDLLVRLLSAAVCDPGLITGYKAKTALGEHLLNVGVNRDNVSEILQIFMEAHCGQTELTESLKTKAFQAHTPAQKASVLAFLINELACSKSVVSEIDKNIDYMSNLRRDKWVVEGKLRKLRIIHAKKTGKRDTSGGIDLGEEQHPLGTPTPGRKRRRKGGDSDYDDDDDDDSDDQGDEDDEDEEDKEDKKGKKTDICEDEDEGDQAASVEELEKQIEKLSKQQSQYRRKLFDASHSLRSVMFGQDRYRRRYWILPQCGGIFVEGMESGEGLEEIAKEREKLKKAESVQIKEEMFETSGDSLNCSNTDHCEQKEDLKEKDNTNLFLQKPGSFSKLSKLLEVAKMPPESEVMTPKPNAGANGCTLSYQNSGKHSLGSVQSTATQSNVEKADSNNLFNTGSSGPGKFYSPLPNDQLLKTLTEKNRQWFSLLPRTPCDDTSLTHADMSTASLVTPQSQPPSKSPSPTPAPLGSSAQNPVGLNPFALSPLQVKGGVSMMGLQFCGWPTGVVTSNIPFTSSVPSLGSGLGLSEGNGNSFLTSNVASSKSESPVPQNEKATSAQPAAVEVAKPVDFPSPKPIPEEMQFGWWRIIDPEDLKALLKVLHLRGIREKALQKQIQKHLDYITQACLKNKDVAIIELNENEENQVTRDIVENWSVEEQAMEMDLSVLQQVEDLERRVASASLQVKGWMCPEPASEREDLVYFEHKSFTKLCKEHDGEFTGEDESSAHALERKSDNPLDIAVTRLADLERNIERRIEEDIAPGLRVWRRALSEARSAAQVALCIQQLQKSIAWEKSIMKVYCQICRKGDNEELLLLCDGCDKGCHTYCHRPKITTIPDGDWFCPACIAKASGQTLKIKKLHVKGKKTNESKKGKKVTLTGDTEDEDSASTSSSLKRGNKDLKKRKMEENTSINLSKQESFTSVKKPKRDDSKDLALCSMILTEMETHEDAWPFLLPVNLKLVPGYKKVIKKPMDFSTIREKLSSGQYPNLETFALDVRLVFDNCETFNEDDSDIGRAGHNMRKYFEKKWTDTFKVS
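AlphaScreen displacement of biotin-H3(5-23)K14Ac peptide (50 nM final) from BAZ2B (50 nM final) in PBS pH 7.4, 0.01% Tween-20; complex preformed 30 min RT, then compounds (top 110 uM) 30 min RT, beads 20 min dark.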
G9a block – blocks human histone lysine methyltransferase G9a | Q96KQ7 | G9a H3K9 monomethylation, AlphaScreen, 2 h | Potency, µM (highest dose often 102 µM), most hits filed as inhibitors | 350,000 compounds, 8.8% hits; further: nearly all actives have a fitted effect of over 75% in size
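Methyltransferase reactions run at room temperature for 2 h (20 nM enzyme, 500 nM biotin-H3K9 peptide, 20 uM SAM) after a 15 min compound preincubation; product detected by AlphaScreen beads and anti-H3K9me1 antibody.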
L3MBTL1 block – blocks human L3MBTL1; Q9Y468; AlphaScreen L3MBTL1–H3K9me1 peptide binding; Potency, µM (highest dose often 57.1 µM), usual class: inhibitors; 230,000 compounds, 0.66% hits; further: nearly all actives have a fitted effect of over 60% in size
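AlphaScreen proximity signal between nickel-chelate acceptor and streptavidin donor beads (final 10 ug/mL) reports binding of 50 nM L3MBTL1 to 75 nM biotin-H3 K9me1 peptide; complex incubated with compounds 30 min at room temperature; cefsulodin titration as control.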
Large screens that a line does not name were inactive; ! = not active in a repeat. Most compounds without a hit are left out; they make up all but 12% or so of the library. The call rests on the fitted dose curve; in most records, active means well fitted curve in the direction sought with a large enough effect; inconclusive means small, poorly fitted or top-dose-only effect, or another doubt; inactive means no such curve, though single readings can be large; an effect the other way counts as inactive or inconclusive.

COc1ccc(CCNCC(=O)N2C(C)CCCC2C)cc1OC (stereo unspecified)	JMJD2A Tudor 0.79µM, HP1b binding inh inconclusive, BAZ2B inh 79µM
O=C(O)c1cc(F)c(S(=O)(=O)N2CCN(S(=O)(=O)c3ccc4c(c3)OCCO4)CC2)cc1F	none (no result: Sfp inh, HP1b binding inh, BAZ2B inh, G9a block, L3MBTL1 block)
COc1ccc(C(=O)N2CCN(Cc3ccc(OC)c(OC)c3)CC2)cc1	JMJD2A Tudor 3.2µM, HP1b binding inh inconclusive, BAZ2B inh inconclusive, G9a block inconclusive
COc1cc2c(cc1CN1CCN(C(=O)c3cc(OC)c(OC)c(OC)c3)CC1)OCO2	JMJD2A Tudor 25µM, BAZ2B inh 56µM, G9a block 11µM
C=CCN1C(=O)N/C(=C/c2ccc(C)o2)C1=O	Sfp inh 10µM, G9a block inconclusive
CCOc1cc(/C=C2\C(=N)N3N=C(S(C)(=O)=O)SC3=NC2=O)ccc1OCCOc1cccc(OC)c1	JMJD2A Tudor 79.4µM, HP1b binding inh inconclusive, BAZ2B inh 70.8µM (no result: L3MBTL1 block)
CCCc1nc(SCC(=O)N2CCc3ccccc32)c2c(=O)n(C)c(=O)n(C)c2n1	none (no result: JMJD2A Tudor, HP1b binding inh)
CC(C)C[C@H](NC(=O)[C@H](CCCCN)NC(=O)[C@H](CCC(N)=O)NC(=O)[C@H](Cc1cnc[nH]1)NC(=O)[C@H](Cc1cnc[nH]1)NC(=O)[C@@H](N)C(C)C)C(=O)N[C@H](C(=O)N[C@@H](Cc1ccccc1)C(=O)N[C@@H](Cc1ccccc1)C(=O)N[C@@H](C)C(=O)N[C@@H](CCC(=O)O)C(=O)N[C@@H](CC(=O)O)C(=O)N[C@H](C(=O)NCC(=O)N[C@@H](CO)C(=O)N[C@@H](CC(N)=O)C(=O)N[C@@H](CCCCN)C(=O)O)C(C)C)C(C)C	none (no result: JMJD2A Tudor, HP1b binding inh, BAZ2B inh, G9a block, L3MBTL1 block)
O=C(NC(=S)Nc1cccc2cc(O)ccc12)c1ccccc1Br	JMJD2A Tudor inconclusive, BAZ2B inh inconclusive, G9a block 32µM (no result: L3MBTL1 block)
O=c1ccc2ccc(O)cc2o1	none (no result: BAZ2B inh, G9a block, L3MBTL1 block)
COc1cc(C2/C(=C(\O)c3ccc4c(c3)OCCO4)C(=O)C(=O)N2CCN2CCOCC2)cc(OC)c1OC (stereo unspecified)	JMJD2A Tudor inconclusive (no result: G9a block, L3MBTL1 block)
C=CCn1c(SCC(=O)N(CC)C2CCS(=O)(=O)C2)nc2cc(C(=O)O)ccc2c1=O (stereo unspecified)	none (no result: Sfp inh)
CCC(=O)n1nc(-c2ccco2)nc1N	G9a block 45µM
CCOC(=O)c1sc2nc(CN3CCCCC3)nc(Cl)c2c1C	G9a block 50µM
Cc1nc2cc(NC(=O)c3cccc(S(C)(=O)=O)c3)ccc2o1	none (no result: L3MBTL1 block)
COc1ccc(/C=C2\SC(=O)N(CCNC(=O)CN3C(=O)NC4(CCCC4)C3=O)C2=O)cc1	G9a block 50.1µM (no result: Sfp inh)
Cc1ccc2c(c1)NC(=O)c1cccnc1O2	none (no result: Sfp inh, L3MBTL1 block)
COc1ccc(C(=S)N2CCOCC2)cc1OC(=O)c1cc([N+](=O)[O-])c(C)c([N+](=O)[O-])c1	JMJD2A Tudor inconclusive, G9a block inconclusive, L3MBTL1 block inconclusive
CC(C)Oc1cccc(-c2cc(C(=O)NN3CCOCC3)c3ccccc3n2)c1	none (no result: L3MBTL1 block)
CCOC(=O)C1=C(C)NC2=C(C(=O)CC(c3ccc(OC)c(OC)c3)C2)C1c1ccc(C)o1 (stereo unspecified)	BAZ2B inh inconclusive
COc1ccc(CNCCSc2nnnn2-c2ccccc2)c(OC)c1	none (no result: Sfp inh, L3MBTL1 block)
O=C(CNC(=O)c1ccco1)OCC(=O)c1ccc([N+](=O)[O-])cc1	Sfp inh inconclusive, G9a block 25.1µM (no result: L3MBTL1 block)
O=C(COc1ccccc1)Nc1ccc(S(=O)(=O)N2CCCC2)cc1	G9a block 50.1µM
N#Cc1nc(-c2ccc(F)cc2)oc1N1CCCC1	HP1b binding inh inconclusive, G9a block inconclusive
CN(C)CCCn1cc(C2=C(c3c[nH]c4ccccc34)C(=O)NC2=O)c2ccccc21	G9a block 14.1µM (no result: JMJD2A Tudor, HP1b binding inh, BAZ2B inh, L3MBTL1 block)
Cc1ccnc(NC(=O)CNC(=O)c2ccccc2Br)c1	none (no result: G9a block, L3MBTL1 block)
CC(=O)Nc1ccccc1-c1nc2ccccc2n(C(C)C(=O)Nc2cc(Cl)ccc2C)c1=O (stereo unspecified)	BAZ2B inh inconclusive (no result: Sfp inh, L3MBTL1 block)
CN(CCOc1ccc(Cl)cc1)C(=O)CN1C(=O)NC2(CCCCC2)C1=O	none (no result: Sfp inh)
O=C(NNc1nc2ccc(F)cc2s1)c1cccc(F)c1	G9a block inconclusive
O=C(Cc1ccccc1)NC(c1ccco1)c1c(O)ccc2ccccc12 (stereo unspecified)	JMJD2A Tudor inconclusive, BAZ2B inh inconclusive, G9a block 50µM
O=c1nc2cccc3c2=c(/c1=C(\O)c1ccccc1)c1ccccc1c3=O	BAZ2B inh 89µM, G9a block inconclusive
CCCCn1c(SCn2nnc3ccccc3c2=O)nc2cc(S(N)(=O)=O)ccc21	G9a block inconclusive (no result: L3MBTL1 block)
C/C(=N\NC(=O)c1ccc(OC2OCCOC2Oc2ccc(C(=O)N/N=C(\C)c3ccncc3)cc2)cc1)c1ccncc1 (stereo unspecified)	G9a block 13µM
Cc1nn(Cc2ccccc2)c(C)c1C(=O)OCC(=O)c1cc(C)n(C2CC2)c1C	BAZ2B inh inconclusive (no result: L3MBTL1 block)
Cc1noc(C)c1C(=O)N1CCC2(CCCN(C(c3ccccc3)c3ccccc3)C2)CC1	none (no result: JMJD2A Tudor, HP1b binding inh, BAZ2B inh, L3MBTL1 block)
CCOC(=O)c1cccc(NC(=O)CCS(=O)(=O)c2ccc3c(c2)CCN3C(=O)CC)c1	JMJD2A Tudor 25.1µM, G9a block 11.2µM (no result: Sfp inh, BAZ2B inh, L3MBTL1 block)
Nc1nnc(SCC(=O)N2CCN(c3ccccc3)CC2)s1	G9a block 50µM
COc1ccc(CNc2ccc(N3CCN(C(C)=O)CC3)cc2)cc1OC	none (no result: Sfp inh, BAZ2B inh, G9a block, L3MBTL1 block)
N#C/C(=N\Nc1ccc(S(=O)(=O)N2CCCCCC2)cc1)C(N)=S	Sfp inh inconclusive, JMJD2A Tudor inconclusive, HP1b binding inh inconclusive, G9a block 2µM
COc1ccc(OCC(=O)NNC(=S)NC(=O)c2ccc([N+](=O)[O-])cc2)cc1	Sfp inh 32µM, G9a block 1.1µM (no result: L3MBTL1 block)
Cc1cc(/C=C2/SC(=S)N(c3cccc(Cl)c3)C2=O)c(C)n1-c1cccnc1	JMJD2A Tudor inconclusive (no result: Sfp inh, BAZ2B inh, G9a block, L3MBTL1 block)
O=[N+]([O-])c1ccc(O)c(C=NNc2ccc(S(=O)(=O)O)cc2)c1	JMJD2A Tudor 79µM (no result: Sfp inh, BAZ2B inh, G9a block, L3MBTL1 block)
Cn1c(N)c(C(=O)COC(=O)/C=C/c2ccc(Cl)c(Cl)c2)c(=O)n(C)c1=O	none (no result: Sfp inh, BAZ2B inh, G9a block)
C#CCOCCOCCOCCNc1nc(N2CCN(C(=O)[C@H](CCC(=O)O)n3cc(C(N)CO)nn3)CC2)nc(N2CCN(C(=O)[C@H](CCC(=O)O)n3cc(C(N)CO)nn3)CC2)n1 (stereo partly specified)	BAZ2B inh 14µM, G9a block inconclusive (no result: JMJD2A Tudor, HP1b binding inh, L3MBTL1 block)
O=C(NC(=S)Nc1ccccc1Cl)c1ccco1	none (no result: L3MBTL1 block)
CN(CCO)CCOCCOc1cccc2ccccc12	Sfp inh inconclusive, JMJD2A Tudor 10µM, HP1b binding inh inconclusive, G9a block inconclusive (no result: BAZ2B inh)
